ELG1 genotoxic: induces genotoxicity in HEK293T cells with luciferase-tagged ELG1; Potency, µM (series often up to 46 µM), hits mostly activators; hit rate 1.3% among 330,000; HEK293T ELG1-luciferase reporter, luminescence, 16 h; further: nearly all actives have a fitted effect of over 60% in size
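HEK293T cells expressing luciferase-tagged ELG1 were exposed to compound or DMSO vehicle for 16 hr at 37 °C and 5% CO2. Luciferase activity was then measured with ONE-Glo after 30 min at room temperature.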
MCF10A rerep: inducers of DNA re-replication in MCF 10A breast cells; Potency, µM (doses to about 46.1 µM), hits mostly activators; MCF 10A DNA re-replication, Hoechst nuclear intensity, 48 h; AID 624296; hit rate 2.9% among 350,000; further: nearly all actives have a fitted effect of over 50% in size
SW480 rerep: DNA re-replication induction in SW480 cells. SW480 DNA re-replication, Hoechst DNA content imaging, 48 h. Potency, µM (highest dose often 46.1 µM), usual class: activators. hit rate 1.8% among 340,000. AID 624297; further: nearly all actives have a fitted effect of over 55% in size
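Treated cells incubate 48 hr (37 C, 5% CO2), are stained 40 min with Hoechst, and nuclear fluorescence is enumerated; a rise in nuclei with high DNA signal marks re-replication.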
AT treatment: potential ataxia-telangiectasia treatments restoring KAP-1 phosphorylation | F2112 A-T fibroblasts, KAP-1 phosphorylation AlphaLISA; neocarzinostatin DNA damage 30 min before lysis | Potency, µM (doses to about 57.5 µM), most hits filed as activators | hit rate 0.19% among 320,000 | AID 485349; further: nearly all actives have a fitted effect of over 45% in size
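ATM-like activity read as KAP-1 phosphorylation via AlphaLISA donor/acceptor antibody pairs after lysis and 6 hr at 25C. Cells were ATM-null patient fibroblasts (F2112, hTERT), dosed 60 min, then exposed to the DSB inducer NCS for 30 min.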
p53 reactivator: restores transcriptional activity of mutant p53; H1299 p53-A138V BP100-luciferase reporter, luminescence, 24 h; Potency, µM (series often up to 92.2 µM), usual class: activators; hit rate 0.063% among 320,000; AID 504706; further: nearly all actives have a fitted effect of over 45% in size
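p53-null H1299 cells stably carrying temperature-sensitive p53-A138V and a BP100-luciferase reporter were pinned with compounds (4-point, 1:5 series) and held 24 hrs at 37 deg C. Luminescence was read 10 min after detection reagent.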
ELG1 repair inh: blocks ELG1-dependent DNA repair in HEK293T cells; HEK293T ELG1-luciferase reporter, luminescence, 16 h; DNA damage induced by 5-fluorouridine; Potency, µM (titrated, usually from 46.1 µM), usual class: inhibitors; hit rate 2.3% among 330,000; AID 504467; further: nearly all actives have a fitted effect of over 55% in size
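HEK293T cells expressing luciferase-tagged ELG1 (2,000/well) received 5-Fluorouridine plus compound or DMSO for 16 hr at 37 °C. Luciferase was read by ONE-Glo luminescence after 30 min at room temperature.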
Of the large screens only hits and unclear results are named; the others gave an inactive call. Sampled rows, rich in hits. Any-hit rate of the full collection: about 7.1%. The call rests on the fitted dose curve; in most records, active means well fitted curve in the direction sought with a large enough effect; inconclusive means small, poorly fitted or top-dose-only effect, or another doubt; inactive means no such curve, though single readings can be large; an effect the other way counts as inactive or inconclusive.

Nc1ccc2c(c1)nnn2-c1ccccc1	ELG1 repair inh inconclusive
O=C(Nc1ccccn1)c1ccc2c(c1)OCCO2	SW480 rerep inconclusive, ELG1 repair inh inconclusive
O=C(COC(=O)/C=C/c1ccccc1)Nc1cccnc1Cl	none
CC(C)Oc1ccc(C(=O)Nc2c3c(nn2C(C)(C)C)CS(=O)(=O)C3)cc1	none
Cc1ccc(S(=O)(=O)Nc2ccc3c(c2)nc(CCN2CCCC2)n3C)cc1	MCF10A rerep inconclusive, SW480 rerep inconclusive
Cc1ccc(C)c(S(=O)(=O)N2CCCC2CNC(=O)C(=O)NCCc2ccco2)c1 (configuration not stated)	MCF10A rerep inconclusive, ELG1 repair inh inconclusive
CCN(CC)C(=O)c1sc2nc(-c3cccs3)cc(-c3ccc(Cl)cc3)c2c1N	MCF10A rerep inconclusive, SW480 rerep 13µM, ELG1 repair inh inconclusive
C/C=C\C=C/C(=O)Nc1cccc(C2=NOC3(C2)C[C@@H](C(N)=O)N(C(=O)COc2ccc(Cl)cc2)C3)c1 (some centres not stated)	SW480 rerep inconclusive, AT treatment 3.16µM
CCCn1c(NC(=O)c2cccc(S(=O)(=O)N3CCCC3)c2)nc2ccccc21	MCF10A rerep 18.4µM, SW480 rerep inconclusive, p53 reactivator inconclusive, ELG1 repair inh 8.2µM
CC(C)C[C@H](NC(=O)Nc1ccc2c(c1)OCCO2)C(=O)O	none
CCOc1ccc(-n2c(-c3ccc(OC)cc3)c[n+]3c2CCCCC3)cc1	SW480 rerep inconclusive, ELG1 repair inh inconclusive
Cc1ccc(C)c(NC(=O)CN2C(=O)CC(C)S(=O)(=O)c3ccccc32)c1 (configuration not stated)	none
CCCCN(C)S(=O)(=O)c1ccc(C(=O)N=c2sc3cc(NC(C)=O)ccc3n2C)cc1	none
COc1c(C)cc(C(=O)C2CCCN(Cc3cnc(N4CCOCC4)s3)C2)cc1C (configuration not stated)	ELG1 repair inh 20.6µM
COc1cc(-c2ccc3oc(-c4ccsc4)c(C#CC4(O)CCCCC4)c3c2)cc(OC)c1OC	MCF10A rerep 18.4µM, SW480 rerep inconclusive (no result: ELG1 genotoxic, AT treatment, p53 reactivator, ELG1 repair inh)
CC1(C)CC2CC(C)(CN2/C=N/c2sc3c(c2C#N)CC(C)(C)NC3(C)C)C1 (configuration not stated)	SW480 rerep inconclusive, ELG1 repair inh 23.1µM
CCCCn1c(C)cc2c(c1=O)C1O[C@](c3ccc(OC)cc3)(Cc3cc(OC)c(OC)cc31)O2	none (no result: ELG1 genotoxic, MCF10A rerep, SW480 rerep, p53 reactivator, ELG1 repair inh)
CCOC(=O)C1CCN(C(=O)CNC(=O)c2nn(-c3ccc(OC)c(Cl)c3)c(=O)c3ccccc23)CC1	MCF10A rerep inconclusive, p53 reactivator inconclusive, ELG1 repair inh 15µM
CN(C(=O)c1cccc(NC(=O)Cc2ccc(NC(=O)C3CCCN(C(=O)C4CC4)C3)cc2)c1)C1CCCC1 (configuration not stated)	none (no result: ELG1 genotoxic, AT treatment, p53 reactivator, ELG1 repair inh)
Cn1ncc(Br)c1NC(=O)CSc1ccc(Cl)cc1	ELG1 repair inh 7.3µM
Cc1ccc(NC(=O)c2cccc(S(=O)(=O)N(C)C3CCCCC3)c2)nc1	ELG1 repair inh inconclusive
Cc1scc(C(=O)N/N=C/c2ccsc2)c1C	ELG1 genotoxic 10µM, p53 reactivator inconclusive, ELG1 repair inh inconclusive
COc1cc(OC)c(NC(=O)CCCNC(=O)Cn2cnc3sc(C)c(C)c3c2=O)cc1Cl	ELG1 repair inh inconclusive
O=C(NCCCc1ccccc1)c1ccccc1O	MCF10A rerep 14.6µM, SW480 rerep inconclusive, ELG1 repair inh inconclusive (no result: AT treatment)
CCC[C@@H]1CCCC/C=C\CCCC(=O)OCCN1C(=O)OC(C)(C)C	AT treatment 25.1µM
Cc1ccc(NC(=O)Nc2nnc(CSCCOc3ccc(Cl)cc3)s2)cc1	ELG1 repair inh inconclusive
O=c1[nH]c(Nc2ccccc2)cc2ccccc12	MCF10A rerep 13µM
Cn1c(CCN2CCCC2)nc2cc(NS(=O)(=O)c3ccc(Cl)cc3)ccc21	MCF10A rerep inconclusive, SW480 rerep 20.6µM
COc1ccc(-c2nnc3c4ccccc4c(C)nn23)cc1S(=O)(=O)N1CCN(CCO)CC1	ELG1 repair inh inconclusive
O=C(c1cccc(S(=O)(=O)N2CCCCC2)c1)N1CCCCC1	none
CCN(CC(=O)Nc1ccccc1C(F)(F)F)C(=O)/C=C/c1ccc(Cl)c([N+](=O)[O-])c1	none
N#C/C(=C\c1cccc(O)c1)C(=O)N1CCCCC1	MCF10A rerep 18µM, SW480 rerep inconclusive, p53 reactivator inconclusive, ELG1 repair inh inconclusive
C=CCNC(=O)c1sc(-c2ccccc2)nc1C	SW480 rerep inconclusive, ELG1 repair inh inconclusive
Cc1ccc(-n2nnc(-c3cccnc3)n2)cc1	none (no result: ELG1 genotoxic, AT treatment, p53 reactivator, ELG1 repair inh)
Cc1cc(O)c(-c2cc(C(=O)Nc3cccnc3)[nH]n2)cc1C	ELG1 genotoxic 3.66µM, ELG1 repair inh inconclusive
CCN1C/C(=C/c2cccc([N+](=O)[O-])c2)C(=O)/C(=C/c2cccc([N+](=O)[O-])c2)C1	MCF10A rerep 0.82µM, SW480 rerep 3.66µM, ELG1 repair inh 2.59µM
O=c1c(-c2nc3ccccc3o2)c2oc3ccccc3n2c2ccccc12	ELG1 repair inh 5.2µM (no result: MCF10A rerep, SW480 rerep)
COc1ccc(C(=O)NC(=S)Nc2cccc(NC(=O)c3ccco3)c2)cc1[N+](=O)[O-]	ELG1 repair inh inconclusive
COC(=O)c1ccccc1NC(=O)c1cn(-c2ccc(C)c(C)c2)c(=O)c2ccccc12	MCF10A rerep inconclusive, ELG1 repair inh 9.2µM
COc1ccc(CCCC(=O)N/N=C/c2cccc(OC)c2O)cc1C	ELG1 genotoxic inconclusive, MCF10A rerep 1.46µM, SW480 rerep inconclusive, p53 reactivator inconclusive
COC(=O)c1ccccc1S(=O)(=O)N1CCC(C(=O)NCc2ccco2)CC1	none
CC1=C(C(=O)OCc2ccccc2)C(/C=C/c2ccccc2)NC(=S)N1 (configuration not stated)	MCF10A rerep 23µM, ELG1 repair inh inconclusive
CCOC(=O)N1CCC(N2C(=O)c3ccccc3C2Nc2ccc3c(c2)OCCO3)CC1 (configuration not stated)	ELG1 genotoxic inconclusive, p53 reactivator inconclusive, ELG1 repair inh inconclusive
COCCOC(=O)c1[nH]c2c(c1C)C(=O)CC(c1ccccc1)C2 (configuration not stated)	MCF10A rerep 5.8µM, SW480 rerep 7.3µM, p53 reactivator inconclusive, ELG1 repair inh inconclusive
CCCCC(=O)Nc1ccc(Br)cn1	ELG1 repair inh inconclusive
CSc1nc(SCC(=O)NC(c2ccccc2)c2ccccc2)c2c3c(sc2n1)CN(C)CC3	ELG1 genotoxic inconclusive, MCF10A rerep 5.2µM, SW480 rerep 5.8µM, ELG1 repair inh inconclusive
O=C(CN1CCN(S(=O)(=O)c2ccccc2F)CC1)Nc1ccnn1C1CCCC1	none
CC(C)[C@H](NC(=O)c1ccccc1F)C(=O)NC1CCCCCCC1	MCF10A rerep 18µM
COc1ccc(-c2nc(CS(=O)CC(=O)NCc3ccc4c(c3)OCO4)c(C)o2)cc1OC (configuration not stated)	ELG1 repair inh 15µM
CCc1ccc2c(COC(=O)C3CSC4(C)CCC(=O)N34)cc(=O)oc2c1 (configuration not stated)	none
C/C1=C\CCC2C(/C=C(\C)CC1)OC(=O)C2CN1CCCCC1 (configuration not stated)	MCF10A rerep inconclusive, SW480 rerep 20.6µM
COc1ccccc1NC(=O)C(=O)N1N=C(C(C)C)CC1(O)C(F)(F)F (configuration not stated)	MCF10A rerep 8.2µM

Screening data: PubChem, National Center for Advancing Translational Sciences (NCATS)
